Compounds without any hit were thinned out: in the full panel of roughly 83,000, 20% have a hit.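 Negative percent growth values reflect cell death: -40 means 40% of the cells present at the start died, and -100 means all died.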 Unmarked numbers belong to inactive results. Calls of active or inactive are those of the source. How the source made its calls: active means growth percent below 10; inactive means the rest.

This is an account of results in PubChem BioAssay (NCI).

Among the test systems are T-47D breast; BT-549 breast; MDA-MB-435 melanoma; SW-620 colon; MCF7 breast; HCT-116 colon; HCC-2998 colon; KM12 colon.
What all share (test): NCI-60 one-dose screen, 48 h (100 = growth as untreated, 0 = no growth, -100 = all killed)
Holding throughout (details): 10 µM unless noted

For the compound `CCCCCCCCOC(=O)c1c(C)[nH]c(/C=C2\N=C(c3ccc[nH]3)C=C2OC)c1C`, the growth is 4.23% (active) in the test on T-47D breast; 10.4% in the test with BT-549 breast; -19.4% (active) in the test on MDA-MB-435 melanoma; 5.83% (active) with SW-620 colon; -58.1% (active) in the test on MCF7 breast; -83.5% (active) in the test with HCT-116 colon. Besides, the growth in the test with HCC-2998 colon is -26.4% (active); in the test with KM12 colon it was 0.693% (active).

With `Cc1c(Cl)cccc1NC(=O)c1sc2nc3c(cc2c1N)CCCC3`, the growth in the test with T-47D breast is 35%; with BT-549 breast, 52.6%; in the test with MDA-MB-435 melanoma it was -16.1% (active); in the test on SW-620 colon, 19.2%; with MCF7 breast it was 16.3%; in the test with HCT-116 colon, 24.4%. Besides, the growth was 58.5% with HCC-2998 colon and 23.6% in the test on KM12 colon.

Turning to `CS(=O)(=O)Nc1cc(-c2ccc3ncnc(Nc4cccc(Cl)c4)c3c2)cnc1Cl`, the growth in the test with T-47D breast is -22.9% (active); in the test on BT-549 breast, -15.5% (active); in the test with MDA-MB-435 melanoma it was 8.58% (active); in the test on SW-620 colon, 11.5%; with MCF7 breast it was 5.3% (active); in the test on HCT-116 colon, -26.9% (active). The growth in the test on HCC-2998 colon was 2.63% (active); in the test on KM12 colon, 5.4% (active).

With `Cc1ccc(OCCOCCOCCOCCOc2ccc(C)n(O)c2=S)c(=S)n1O`, the growth in the test on T-47D breast is 8.09% (active); with BT-549 breast, 14.1%; in the test with MDA-MB-435 melanoma, 29.4%; in the test with SW-620 colon, 25.7%; in the test on MCF7 breast, 10.1%; with HCT-116 colon it was 14.3%. Also, the figures for the growth in the test with HCC-2998 colon and with KM12 colon were 5.72% (active) and 18.6%, respectively.

For the compound `CC(=O)O[C@H]1C[C@@]2(C)[C@@H](C[C@@H](O)[C@H]3[C@@]4(C)CC[C@H](N5CCCC5)[C@@H](C)[C@@H]4CC[C@@]32C)/C1=C(\CCC=C(C)C)C(=O)O`, the growth in the test with T-47D breast is 103%; with BT-549 breast it was 101%; in the test with MDA-MB-435 melanoma it was 99.7%; in the test on SW-620 colon, 96.2%; in the test with MCF7 breast, 90.7%; in the test on HCT-116 colon, 99.9%. Also, the growth in the test on HCC-2998 colon is 104%; in the test on KM12 colon, 102%.

As for `Fc1ccc(/C=C/c2cc(/C=C/c3ccc(F)cc3)n(-c3cc(F)cc(F)c3)n2)cc1`, the growth was 80.2% with T-47D breast; 97.6% in the test with BT-549 breast; 103% with MDA-MB-435 melanoma; 104% in the test with SW-620 colon; 89% in the test on MCF7 breast; 84.5% in the test with HCT-116 colon. For the same compound, the figures for the growth with HCC-2998 colon and with KM12 colon were 93.4% and 105%, respectively.

`COC(=O)c1ccc(-n2cc(CCCOS(=O)(=O)c3ccc(F)cc3)nn2)cc1`: the growth in the test on T-47D breast is 97.9%; in the test on BT-549 breast, 101%; in the test on MDA-MB-435 melanoma it was 97.3%; with SW-620 colon it was 100%; in the test on MCF7 breast, 92.1%; in the test on HCT-116 colon it was 99.6%. Also, the growth with HCC-2998 colon was 110%; with KM12 colon, 100%.

`COc1ccc(-c2nc3cc(C(=O)NC4CCCCC4)ccc3n2C2CCCCC2)cc1`: the growth in the test with T-47D breast was 87.6%; in the test with BT-549 breast, 94.9%; with MDA-MB-435 melanoma, 99.4%; in the test on SW-620 colon, 101%; in the test on MCF7 breast it was 85.2%; in the test with HCT-116 colon, 87.1%. The growth was 91.8% in the test with HCC-2998 colon and 68.6% with KM12 colon.

For the compound `COc1cccc(CNc2nnc(C)c(C)n2)c1O`, the growth is 94% with T-47D breast; 101% with BT-549 breast; 111% with MDA-MB-435 melanoma; 109% with SW-620 colon; 97.3% in the test with MCF7 breast; 100% in the test with HCT-116 colon. For the same compound, the growth was 96.4% with HCC-2998 colon and 107% in the test with KM12 colon.

In the case of `Clc1nc(N2CCC[N+]3(CC2)CC[N+]2(CCCNCC2)CC3)nc(N2CCC[N+]3(CC2)CC[N+]2(CCCNCC2)CC3)n1` (configuration not stated), the growth in the test on T-47D breast is 95%; with BT-549 breast, 95.1%; in the test with MDA-MB-435 melanoma it was 90%; in the test with SW-620 colon, 98.2%; with MCF7 breast, 91.3%; in the test on HCT-116 colon, 87%. The growth with HCC-2998 colon is 97.9%; with KM12 colon it was 94.4%.

For the compound `CN(C)c1ccc(Cc2cc(-c3ccccc3)nn(C/C(=N/O)c3ccccc3)c2=O)cc1`, the growth is 11.8% with T-47D breast; 61.2% in the test with BT-549 breast; 38% in the test on MDA-MB-435 melanoma; 62.1% in the test on SW-620 colon; 29.1% in the test on MCF7 breast; 46% in the test with HCT-116 colon. Moreover, the growth is 81.2% in the test with HCC-2998 colon and 31.8% in the test with KM12 colon.

With `CN(C)c1ccc(/C=C/C2=[N+](C)c3ccccc3C2(C)C)cc1`, the growth in the test on T-47D breast is 20.5%; in the test on BT-549 breast it was 17.2%; in the test with MDA-MB-435 melanoma it was 12.9%; with SW-620 colon it was 37.7%; in the test on MCF7 breast it was 5.64% (active); in the test on HCT-116 colon it was 15.7%. Besides, the growth in the test with HCC-2998 colon is 28%; with KM12 colon, 7.96% (active).

As for `O=C(CSc1nnc(-c2cc(-c3ccc(Cl)cc3)nc3ccccc23)n1-c1ccccc1)Nc1ccc(Cl)cc1`, the growth in the test on T-47D breast was 96.5%; in the test with BT-549 breast it was 110%; in the test with MDA-MB-435 melanoma, 102%; with SW-620 colon it was 106%; in the test with MCF7 breast it was 88.3%; in the test on HCT-116 colon, 86.3%. Further, the growth in the test with HCC-2998 colon was 111%; in the test on KM12 colon, 102%.

For the compound `N#C/C(=C\c1cccc2cnccc12)N1N=NC2C=CC=CC21` (configuration not stated), the growth was 23.8% in the test on T-47D breast; 41.6% with BT-549 breast; 9.28% (active) with MDA-MB-435 melanoma; 13.1% in the test on SW-620 colon; 13.6% with MCF7 breast; 14.2% in the test with HCT-116 colon. The growth is 91.7% in the test with HCC-2998 colon and 43.5% in the test on KM12 colon.
